Compound activity (PubChem BioAssay)
MARV entry inh: qHTS for inhibitors of binding or entry into cells for Marburg Virus; Marburg virus pseudotyped entry inhibition, cell reporter; Potency, µM (titrated, usually from 37.8 µM), hits mostly inhibitors; hit rate 1.8% among 300,000; AID 540276, 2011; calls by dose curve; tested in HEK293 cells
FMDV inh: High Throughput Screening for Foot and Mouth Disease Virus Antivirals; hit rate 1.2% among 410,000; Potency, µM (top dose mostly 57.9 µM), most hits filed as inhibitors; FMDV antiviral cell-based qHTS; calls by dose curve; tested in HEK293T cells; also: read-out not given here; nearly all actives have a fitted effect of over 45% in size
HCV inh: qHTS Assay for Inhibitors of Hepatitis C Virus (HCV); Huh7.5.1 HCVcc-Cre infection, luciferase reporter, 44 h; Potency, µM (titrated, usually from 41.8 µM), hits mostly inhibitors; hit rate 3.4% among 340,000; AID 651820, 2012; active = well fitted inhibition curve with a large enough effect; inconclusive = small, poorly fitted or top-dose-only effect, or another doubt; inactive = no such curve, though single readings can be large or run the other way
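Seed cells (1,000/well) for 4 h; treat with compound and infect with HCVcc-Cre, moi about 0.5. Incubate 44 h, then detect luciferase activity.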
HCMV antiviral: qHTS Assay for inhibitors of the human cytomegalovirus (HCMV); HFF cells, HCMV-luciferase reporter, 72 h; hits give low values; hit rate 4.5% among 410,000; activity change, negative = inhibition, % at 57.5 µM; AID 1259415, 2018; in the data active = activity change below about -60%; inconclusive = no clear call, values can overlap the other calls; inactive = above about -39%
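After 16 h attachment at 37C, HFF cells received test compound and HCMV-luciferase (1 PFU/cell); reporter luminescence read 72 h later, data normalized against buffer-only and known inhibitor Salinomycin.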
Lassa entry inh: qHTS for Inhibitors of binding or entry into cells for Lassa Virus | AID 540256, 2011 | Potency, µM (titrated, usually from 37.9 µM), hits mostly inhibitors | Lassa virus pseudotype entry inhibition, cell reporter | hit rate 1.2% among 300,000; calls by dose curve; tested in HEK293 cells; also: nearly all actives have a fitted effect of over 50% in size
A number is an active result; . = inactive; ? = inconclusive; / = no result shown; [ ] = another dose, or the depositor's remark. In the library only some 7.9% were active in any assay of this set; here they are far more common.

SMILES	MARV entry inh	FMDV inh	HCV inh	HCMV antiviral	Lassa entry inh
CC(=O)c1cn(CC(=O)Nc2c(C)cccc2C)c2ccccc12	?	?	5.62µM	-74.6	.
CCCCCCCCCCCCCCCCCCNC(=O)OC[C@@H](COP(=O)([O-])OCC[n+]1ccsc1)OC	.	/	/	/	/
CCn1c(C)nc2cc(C(=O)OC(C(F)(F)C(F)F)C(F)(F)C(F)F)ccc21	14.1µM	.	?	.	?
CC(=O)N1c2ccc(S(=O)(=O)Nc3ccc(Cl)cc3C)cc2CC1C (centres undefined)	/	.	/	?	.
CCNc1ccc(C(=O)OCC(=O)NCc2ccc(C)cc2)cc1[N+](=O)[O-]	.	.	.	.	.
CCN(CC)CCC(=O)Nc1cccc2c1C(=O)c1ccccc1C2=O	?	.	?	-99	.
COc1ccc(CCNC(=O)c2cc3c(s2)-c2ccccc2OC3)cc1OC	.	?	/	?	/
COC(=O)c1cc(CNC(=O)c2ccncc2)cc(NC(=O)c2ccccc2Cl)c1	/	.	/	/	/
COc1ccc(CNC(=O)C[C@H]2C[C@H](C(=O)N3CCCCC3)[C@@]3(C)c4[nH]c5ccc(Cl)cc5c4CCN3C2=O)cc1OC	.	.	14µM	.	/
CCSc1ncc(Cl)c(C(=O)Nc2ccccc2)n1	.	.	.	.	.
O=C(CN1C2CCCC1CC(NC(=O)C1CCCCC1)C2)Nc1ccccc1C(F)(F)F (centres undefined)	?	?	10µM	.	?
O=C(Cn1cnc2c(oc3nc4c(cc32)CCCC4)c1=O)Nc1cccc(Cl)c1	.	.	25.1µM	.	.
CCN1C(=O)[C@H]2[C@H]3[C@H](O)[C@H](O)C/C(=N/NC(=O)OCc4ccccc4)[C@@H]3CC[C@@H]2C1=O	.	/	/	/	/
CCCCCCCCNc1ncnc2[nH]ncc12	?	.	11µM	-76	.
COc1cc(OC)nc(Nc2nc(C(N)Cc3ccc(C(F)(F)F)cc3)cs2)n1 (centres undefined)	/	.	/	-85.2	/
COCCNc1nc(SCc2ccccc2)nc2sc3c(c12)CCC3	.	?	?	.	.
N=c1c2c(-c3ccccc3)c(-c3ccccc3)n(Cc3ccco3)c2ncn1CCCN1CCOCC1	7.08µM	.	7.08µM	-97.5	.
CCCC(=O)NC(c1ccc(OC)c(OC)c1)c1cc(Cl)c2cccnc2c1O (centres undefined)	10µM	.	.	-99	?
CCOC(=O)/C=C/S(=O)(=O)c1ccc(NC(C)=O)cc1	.	?	?	-99	.
COc1ccc(N=C(NN)c2ccc3ccccc3n2)cc1	?	.	.	-89	?
O=C(CSc1nnc(NC2CCCCC2)s1)Nc1ccc2c(c1)C(=O)c1ccccc1C2=O	/	.	10µM	.	/
COC(=O)N[C@@H](c1ccccc1)[C@]1(C(C)=O)CCCC1=O	.	/	/	/	/
Clc1ccccc1OCCCCN1CCCCC1	/	.	?	.	/
O=C(Nc1c2c(nn1-c1ccc(Cl)cc1)CS(=O)(=O)C2)c1ccc2c(c1)OCO2	.	.	?	.	.
COc1ccc(C2=NS(=O)(=O)N(C)C(C(=O)N3CCN(C)CC3)=C2)cc1	/	.	.	.	/
SMILES	MARV entry inh	FMDV inh	HCV inh	HCMV antiviral	Lassa entry inh
CCOC(=O)C(Cc1ccccc1)(Nc1ccccc1OC)C(O)c1ccccc1Br (centres undefined)	/	/	/	.	/
CC(=O)Nc1ccc(S(=O)(=O)c2ccnc3cc(Cl)ccc23)cc1	/	32µM	/	-83	/
COc1ccc(CCNc2ncnc3onc(C)c23)c(OC)c1	/	12.6µM	/	?	.
CC(C)(C)c1ccc(C(=O)NCC(c2cccs2)S(=O)(=O)c2ccc(F)cc2)cc1 (centres undefined)	/	20µM	/	.	?
CCOC(=O)c1ccc(NC(=O)c2ccc3c(c2)OCO3)cc1	?	.	?	.	?
Cc1c(O)ccc2c(CN3CCN(C/C=C/c4ccccc4)CC3)cc(=O)oc12	8.9µM	?	11µM	-60	?
CCOc1ccc(CN2CCN(C(=O)c3ccccc3)CC2)cc1	?	?	11µM	.	.
Cc1nc(Oc2ccccc2C)c2oc3ccccc3c2n1	/	?	/	.	.
O=C(Nc1ccc(O)cc1)c1ccc(NC(=O)C2CCCO2)cc1 (centres undefined)	/	.	.	-63.3	/
CC(C)(C)OC(=O)N1CCC(c2c(C(=O)NCCN3CCOCC3)cnn2-c2cccc(Cl)c2)CC1	/	.	/	.	?
O=C(CSc1nnnn1C1CCCC1)Nc1cccc(NC(=O)c2ccco2)c1	.	/	.	-69.6	.
Cc1ccc(NCc2cccn2-c2nnc(N3CCC(C(=O)NCCc4ccccc4)CC3)s2)cc1	?	.	/	.	/
COc1ccc(-c2nc3ccccc3n2Cc2ccc(C(C)C)cc2)cc1	?	.	/	-73	.
CN(C)CCNC(=O)c1cccc2nc3c(ccc4ccccc43)nc12	?	.	7.9µM	-96	?
Cc1cc(=O)oc2cc(NC(=O)c3cccc(Br)c3)ccc12	.	.	.	-74	?
COc1cccc(C(=O)Nc2ccc(C(=O)OCc3cc(=O)n4nc(C5CC5)sc4n3)cc2)c1	/	.	/	.	.
Cc1cccc(-c2cc(C(=O)Nc3ccc4c(c3)OCCO4)c3ccccc3n2)c1	.	.	?	.	.
CN(C)c1ccc(C(=O)Nc2nc3c(s2)CCCC3)cc1	?	.	11µM	-67	?
CN(C)c1ccc(/C=C/C=C2/SC(=S)N(c3ccccc3)C2=O)cc1	.	?	.	.	.
Cc1ccc(CSc2cn(CC(=O)N3CCCC3)c3ccccc23)cc1	/	.	/	.	.
COC(=O)C(c1ccccc1)(c1cn(C)c2ccccc12)C(Nc1ccccc1)c1ccc(C)cc1 (centres undefined)	/	/	/	.	/
Cc1nn(-c2cccc(Cl)c2)nc1C(=O)Nc1cccc(C(=O)NC2CC2)c1	/	?	10µM	.	/
COc1ccccc1C(=O)Nc1ccc2c(c1)OCCO2	?	.	.	.	?
COc1ccc(Nc2nnc(-c3ccc(C)c(S(=O)(=O)N4CCOCC4)c3)c3ccccc23)cc1	/	.	/	-99.2	?
Cc1cc(C)cc(NC(=O)CCCn2c3ccccc3c(=O)c3ccccc32)c1	/	?	/	-77.4	?
C=CCNC(=O)c1cc([N+](=O)[O-])cc2c(=O)[nH]c(Nc3ccc(Cl)c(Cl)c3)nc12	/	.	/	/	/
COC(=O)c1sc(-c2ccccc2)cc1NC(=O)c1ccccc1	?	.	.	?	.
NC1=NC[C@H](Cc2ccc(O)cc2)N1CCC12CC3CC(CC(C3)C1)C2	/	?	.	-72.5	/
O=C(NC1CCCCC1)N1CCN(c2nc(-c3ccccc3)cs2)CC1	?	?	10µM	?	.
